Compound activity from PubChem.
In the library only some 3.1% were active in any assay of this set; here they are far more common.
p53ts 39C tox: qHTS Screen for Compounds that Selectively Target Cancer Cells with p53 Mutations: Cytotoxicity of p53ts Cells at the Nonpermissive Temperature | H1299-p53A138V viability at 39C, ATP luminescence, 24 h | Potency, µM (titrated, usually from 46.1 µM), actives largely listed as cytotoxic | 1.5% of 130,000 active | AID 902, 2007; further: nearly all actives have a fitted effect of over 55% in size
TSHR agonist: qHTS Assay for Agonists of the Thyroid Stimulating Hormone Receptor; HEK293-CNG-TSHR cells (CNG channel as cAMP sensor), membrane potential dye, cAMP; Potency, µM (titrated, usually from 57.1 µM), usual class: activators; 0.48% of 73,000 active; active means well fitted activation curve with a large enough effect in the main read-out, with a control signal flat, not every such curve was filed as active; inconclusive means small, poorly fitted or top-dose-only effect, or a change in a side signal; inactive means no such curve, though single readings can be large or run the other way; reference of the percent scale not stated here;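 further: the control signal comes from parental cells without the receptor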
Target sequence (P16473 whole entry, looked up): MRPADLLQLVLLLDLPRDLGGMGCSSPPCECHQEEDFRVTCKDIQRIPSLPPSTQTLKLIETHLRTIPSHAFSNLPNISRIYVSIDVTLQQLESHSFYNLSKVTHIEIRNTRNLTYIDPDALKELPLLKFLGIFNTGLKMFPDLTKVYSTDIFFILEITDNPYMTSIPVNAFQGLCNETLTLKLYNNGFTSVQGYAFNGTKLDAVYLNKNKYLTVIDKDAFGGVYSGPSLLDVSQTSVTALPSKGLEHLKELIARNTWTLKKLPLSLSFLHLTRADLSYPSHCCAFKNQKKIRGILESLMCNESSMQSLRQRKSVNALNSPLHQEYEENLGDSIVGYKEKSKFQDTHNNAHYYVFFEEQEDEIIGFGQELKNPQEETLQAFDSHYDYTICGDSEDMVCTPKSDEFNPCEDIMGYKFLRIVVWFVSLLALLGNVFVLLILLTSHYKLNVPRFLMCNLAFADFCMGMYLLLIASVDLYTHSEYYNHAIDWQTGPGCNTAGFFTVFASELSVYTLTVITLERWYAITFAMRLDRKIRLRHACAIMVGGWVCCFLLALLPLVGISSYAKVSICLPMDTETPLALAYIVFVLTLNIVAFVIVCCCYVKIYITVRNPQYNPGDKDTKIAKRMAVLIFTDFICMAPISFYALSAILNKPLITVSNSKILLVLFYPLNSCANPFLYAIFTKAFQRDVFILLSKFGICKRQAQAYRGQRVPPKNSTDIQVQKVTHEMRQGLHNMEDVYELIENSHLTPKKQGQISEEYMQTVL
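cAMP rise detected as CNG-channel membrane depolarization by fluorescent dye (emission 590 nm), 30 min after compound, following 60 min dye loading containing 100 uM RO 20-1724 at room temperature. Cells: TSHR/CNG HEK 293, with parental CNG HEK 293 as control.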
HEK293 cAMP cs: qHTS Assay for Agonists of the Thyroid Stimulating Hormone Receptor: Activators of Intracellular cAMP Concentrations in Parental HEK 293. parental HEK293 CNG cAMP sensor, membrane potential fluorescence. Potency, µM (titrated, usually from 57.1 µM), most hits filed as activators. 2.5% of 73,000 active. AID 938, 2007; further: nearly all actives have a fitted effect of over 55% in size
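Parental HEK 293 cells stably expressing a cAMP-gated CNG channel were loaded with membrane potential dye containing 100 uM RO 20-1724 for 60 min. Compound added for 30 min; depolarization read as fluorescence intensity at 590 nm.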
IkB signaling: IkB Signaling; ABC-DLBCL IkBa-CBG/CBR dual luciferase ratio, 4 h; response scale: scaled: untreated 0%, proteasome inhibitor 100%; Potency, µM (highest dose often 57.1 µM); 0.04% of 110,000 active; active means well fitted curve in the direction sought with a large enough effect in the signal ratio, not every such curve was filed as active; inconclusive means small, poorly fitted or top-dose-only effect, or a change in a side signal; the % refers to the signal ratio;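 further: the direction sought is a rising ratio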
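In this assay, an IκBα–CBG68 fusion accumulates when IKK-driven degradation is blocked; native CBR normalizes for cell number. OCI-Ly3 cells were treated 4 h with compound and doxycycline, then green and red light read after Chroma-Glo addition.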
Imprint erasure: qHTS Assay for Compounds that Induce Erasure of Genomic Imprints. mouse ES Peg3-LacZ reporter, beta-gal luminescence, 40 h. Potency, µM (highest dose often 60.7 µM), actives largely listed as activators. 0.02% of 110,000 active
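Gelatin-coated wells received 300 freshly trypsinized female ES cells with a Peg3LacZ-Neo reporter on the maternal allele, then incubated 40 hours at 37C. BetaGlo was added for 5 minutes at room temperature before a single luminescence read.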
p53ts 32C kill: qHTS Screen for Compounds that Selectively Target Cancer Cells with p53 Mutations: Cytotoxicity of p53ts Cells at the Permissive Temperature; 0.93% of 130,000 active; Potency, µM (top dose mostly 46.1 µM), usual class: cytotoxic; H1299-p53A138V at 32C, ATP luminescence viability, 24 h; AID 924, 2007; further: nearly all actives have a fitted effect of over 55% in size
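H1299-p53 A138V cells (temperature-sensitive p53) exposed 24 h to up to 46 uM compound at 32C, where p53 is wild-type in conformation. Viability read as ATP luminescence and normalised to DMSO and 100 uM tamoxifen. AC50 fitted with the Hill equation.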
Of the large screens only hits and unclear results are named; the others gave an inactive call. Unless noted, the call rests on the fitted dose curve; in most records, active means well fitted curve in the direction sought with a large enough effect; inconclusive means small, poorly fitted or top-dose-only effect, or another doubt; inactive means no such curve, though single readings can be large; an effect the other way counts as inactive or inconclusive.

CCOc1ccccc1CN1CCc2nc(Nc3ccc4c(c3)OCCO4)ncc2C1	IkB signaling inconclusive (no result: TSHR agonist, HEK293 cAMP cs)
COc1ccc(-c2ccc(-c3nnn(CC(=O)N4CCOCC4)n3)cc2)cc1	p53ts 39C tox inconclusive, p53ts 32C kill 2.51µM
COc1ccc2[nH]c(=O)c(CN(Cc3cccs3)Cc3nnnn3C(C)(C)C)cc2c1	TSHR agonist inconclusive, HEK293 cAMP cs inconclusive, IkB signaling inconclusive
O=C(Nc1ccc(N2CCOCC2)cc1)c1cc2ccccc2o1	p53ts 39C tox inconclusive, p53ts 32C kill inconclusive (no result: IkB signaling, Imprint erasure)
Cc1ccc(Cl)cc1-n1ncc2c(N3CCCCCC3)ncnc21	p53ts 39C tox inconclusive, IkB signaling inconclusive (no result: TSHR agonist, HEK293 cAMP cs)
COc1ccc(NC(=O)CSc2nnc(NC(=O)NC3CCCCC3)s2)cc1OC	p53ts 39C tox 7.94µM, IkB signaling inconclusive, p53ts 32C kill 10µM (no result: TSHR agonist, HEK293 cAMP cs)
Cc1cccc(CNc2ncnc3ccc(-c4ccccc4C#N)cc23)c1	TSHR agonist inconclusive, HEK293 cAMP cs 25µM, p53ts 32C kill inconclusive
COc1cc(CO)cc(Br)c1OCC(=O)O	TSHR agonist 25.1µM
CCc1ccccc1NC(=O)c1ccc2c(O)c(S(=O)(=O)c3ccccc3)c(=O)[nH]c2c1	none (no result: TSHR agonist, HEK293 cAMP cs)
CCCCCCCCCCCCCCCC(=O)NC[C@@H](COP(=O)([O-])OCC[N+](C)(C)C)OCC	p53ts 32C kill inconclusive (no result: TSHR agonist, Imprint erasure)
CC(=O)OCCN(Cc1ccccc1)Cc1ccc2c(c1)OCO2	TSHR agonist 25.1µM
Cc1ccc(-n2ncc3c(N4CCCCC4)ncnc32)cc1	p53ts 39C tox 1.58µM, IkB signaling inconclusive, p53ts 32C kill 1.58µM (no result: TSHR agonist, HEK293 cAMP cs)
NC(=O)c1ncn([C@@H]2O[C@@H](CO)[C@@H](O)[C@H]2O)c1O	TSHR agonist inconclusive, HEK293 cAMP cs inconclusive (no result: Imprint erasure)
CCCCCC[C@@H]([C@H](C)O)n1cnc2c(N)ncnc21	TSHR agonist inconclusive, HEK293 cAMP cs 31.6µM (no result: Imprint erasure)
CCOC(=O)C1CCN(c2ncnc3c2oc2ccc(Cl)cc23)CC1	TSHR agonist inconclusive, HEK293 cAMP cs 25.1µM
O=C(O)c1ccc(NC(=O)c2cc3ccccc3o2)cc1	p53ts 39C tox 10µM, IkB signaling inconclusive, p53ts 32C kill 7.94µM (no result: TSHR agonist, HEK293 cAMP cs)
O=C(Nc1ccc2oc(-c3cc(Br)ccc3Cl)nc2c1)c1cc2ccccc2o1	p53ts 39C tox 5.01µM, p53ts 32C kill inconclusive (no result: TSHR agonist, HEK293 cAMP cs)
O=C(Nc1ccc2c(c1)OCO2)c1ccc(CN2CCOCC2)cc1	p53ts 39C tox inconclusive, p53ts 32C kill 12.6µM
O=C(Nc1nc2c(s1)C(=O)CCC2)c1ccccc1	p53ts 39C tox 16µM, IkB signaling inconclusive, p53ts 32C kill 13µM
c1ccc(N(c2ccccc2)c2nc(-n3ccnc3)nc(-n3ccnc3)n2)cc1	TSHR agonist inconclusive, HEK293 cAMP cs 25.1µM, IkB signaling inconclusive
Cn1cccc1C(=O)N1CCC2(CC1)CN(Cc1cc(C(F)(F)F)cc(C(F)(F)F)c1)C2	TSHR agonist inconclusive, HEK293 cAMP cs 16µM (no result: Imprint erasure)
O=S(=O)(Nc1cccnc1)c1cccc2cccnc12	none
COC(=O)c1cc2sccc2n1CC(=O)Nc1cccc(SC)c1	TSHR agonist inconclusive, HEK293 cAMP cs 25.1µM
O=C1[C@@H]2C(c3ccccc3Cl)=NO[C@@H]2C(=O)N1Cc1ccccc1	TSHR agonist 3.16µM
COc1ccccc1-c1cc(C(=O)Nc2cc(C)n(Cc3ccc(Cl)cc3)n2)no1	TSHR agonist inconclusive, HEK293 cAMP cs 3.2µM, IkB signaling inconclusive
CCC(=O)N1CCc2cc(S(=O)(=O)NC(CC(C)C)C(=O)NCc3cccc(OC)c3)ccc21 (stereo not drawn)	none (no result: TSHR agonist, HEK293 cAMP cs)
